In experiment [1] the target is Cell division control protein 42 homolog (Homo sapiens) (UniProt P60953). Description: activated mutant Cdc42 GTP-binding inhibitors, dose response, biochemical, multiplex bead flow cytometry, Bodipy-FL-GTP (AID 1333;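 active = fitted half-maximal concentration within the tested dose range, moderate curve steepness, a statistically real signal drop, and little compound fluorescence or tag-binding interference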).
For experiment [2] the target is unchanged. Kind of experiment: wildtype Cdc42 GTP-binding inhibitors, dose response, biochemical, multiplex bead flow cytometry, Bodipy-FL-GTP (AID 1334;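 active = fitted half-maximal concentration within the tested range, moderate curve steepness, significant signal drop, and little compound fluorescence or bead-linkage interference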). The following applies: bead-based flow cytometry, Bodipy-FL-GTP binding to GST-Cdc42; at 100 µM (top of the series) unless noted.
The target in experiment [3] is GTPase HRas (Homo sapiens) (UniProt P01112). Kind of experiment: inhibitors of GTP binding to wildtype Ras, dose response, biochemical, multiplex bead flow cytometry (AID 1335). The following applies: bead-based flow cytometry, Bodipy-GTP binding to GST-Ras; at 100 µM (top of the series) unless noted.
GTPase HRas (Homo sapiens), sequence (P01112 whole entry, looked up): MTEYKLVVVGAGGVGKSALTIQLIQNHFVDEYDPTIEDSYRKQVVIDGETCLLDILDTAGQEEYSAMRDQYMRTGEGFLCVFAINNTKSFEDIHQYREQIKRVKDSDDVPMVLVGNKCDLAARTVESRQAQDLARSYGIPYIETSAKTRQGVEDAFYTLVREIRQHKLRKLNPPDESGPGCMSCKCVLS
Experiment [4] has as its system Ras-related protein Rab-7a (dog), GTP binding. Kind of experiment: Rab7 GTP binding inhibitors, potency, dose response, biochemical, wildtype, multiplex bead flow cytometry (AID 1336; call rule not given here).
The target in experiment [5] is Ras-related C3 botulinum toxin substrate 1 (Homo sapiens) (UniProt P63000). Description: wildtype Rac1 GTP binding inhibitors, dose response, biochemical, multiplex bead flow cytometry (AID 1340;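 active = dose curve with midpoint inside tested range, moderate steepness, plateau gap beyond fit error, low compound glow and bead-link interference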). The following applies: GST-Rac1 beads, Bodipy-FL-GTP binding; at 100 µM (top of the series) unless noted.
The target of experiment [6] is GTPase HRas (Homo sapiens) (UniProt P01112). Description: activated Ras mutant GTP binding inhibitors, dose response, biochemical, multiplex bead flow cytometry (AID 1341;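 active = dose-response curve with midpoint inside the tested range, moderate steepness, significant amplitude and little compound fluorescence or bead-attachment interference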;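 also: GST-tagged constitutively activated Ras mutant immobilized on beads and multiplexed with other GTPases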).

For part of these data: Entries with a potency or affinity are not part of this list. Calls of active or inactive are those of the source.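 The calls were made as follows, unless noted: active = fitted half-maximal concentration within 10 nM to 100 µM, steepness 0.5 to 2, significant signal drop, low assay interference; inactive = the rest.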

Cell division control protein 42 homolog (Homo sapiens), sequence (P60953 whole entry, looked up): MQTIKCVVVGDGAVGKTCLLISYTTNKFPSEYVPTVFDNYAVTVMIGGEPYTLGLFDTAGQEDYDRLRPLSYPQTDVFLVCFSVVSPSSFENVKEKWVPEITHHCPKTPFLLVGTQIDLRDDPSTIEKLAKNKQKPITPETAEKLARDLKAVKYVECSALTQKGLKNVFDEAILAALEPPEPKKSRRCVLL

With `O=C(c1nnsc1S(=O)(=O)c1ccc(Cl)cc1)N1CCOCC1`, the molecule was classed as inactive in experiment [1], in experiment [4] and in experiment [6]. Further, in experiment [2], the fluorescence, percent of control (lower = inhibition) was found to be 39.7%. Also, the GTP binding, percent of control in experiment [3] was found to be 77.4%. In addition, the GTP binding signal, raw median fluorescence (lower = inhibition) (MCF (arbitrary fluorescence units)) in experiment [5] is 289.

On to `N#Cc1c(Nc2ccccc2)c(/C=N/N=C/c2ccccc2)c[nH]c1=O`, for which the call in experiment [1], in experiment [4] and in experiment [6] was inactive. The fluorescence, percent of control (lower = inhibition) in experiment [2] was 35.5%. This molecule also registered a GTP binding, percent of control in experiment [3] of 81.7%. Also, the GTP binding signal, raw median fluorescence (lower = inhibition) (MCF (arbitrary fluorescence units)) in experiment [5] turned out to be 211.

Take `Cn1cccc1/C=C1\SC(=S)N(NC(=O)c2ccccc2Cl)C1=O`: the outcome in experiment [1], in experiment [4] and in experiment [6] was inactive. Also, in experiment [2], the fluorescence, percent of control (lower = inhibition) worked out at 24.6%. In experiment [3], this molecule displayed a GTP binding, percent of control of 62.8%. Further, the GTP binding signal, raw median fluorescence (lower = inhibition) (MCF (arbitrary fluorescence units)) in experiment [5] is 178.

As for `COC(=O)c1cccc(Nc2cc(C)nc(-c3ccccc3O)n2)c1`, the outcome in experiment [1], in experiment [4] and in experiment [6] was inactive. Besides, the fluorescence, percent of control (lower = inhibition) in experiment [2] stood at 43.1%. Moreover, the GTP binding, percent of control in experiment [3] came out at 54.2%. Also, the GTP binding signal, raw median fluorescence (lower = inhibition) (MCF (arbitrary fluorescence units)) in experiment [5] was found to be 148.

Consider `O=C1OC(c2ccc(F)cc2)=C/C1=C\c1ccc([N+](=O)[O-])o1`, for which the outcome in experiment [1], in experiment [4] and in experiment [6] was inactive. Also, the fluorescence, percent of control (lower = inhibition) in experiment [2] worked out at 49.1%. This molecule returned a GTP binding, percent of control in experiment [3] of 91.4%. The GTP binding signal, raw median fluorescence (lower = inhibition) (MCF (arbitrary fluorescence units)) in experiment [5] worked out at 283.

As to `Cc1ccc(Sc2nnc(-c3ccccc3)cc2C#N)cc1`, the call in experiment [1], in experiment [4] and in experiment [6] was inactive. In experiment [2], the fluorescence, percent of control (lower = inhibition) turned out to be 104%. Further, the GTP binding, percent of control in experiment [3] stood at 178%. In addition, in experiment [5], the GTP binding signal, raw median fluorescence (lower = inhibition) (MCF (arbitrary fluorescence units)) worked out at 185.

As to `Cc1cc(C)n2nc(SCCOc3ccccc3)nc2n1`, the call in experiment [1], in experiment [4] and in experiment [6] was inactive. Moreover, the fluorescence, percent of control (lower = inhibition) in experiment [2] was 31.1%. Moreover, in experiment [3], the GTP binding, percent of control came to 71.1%. The GTP binding signal, raw median fluorescence (lower = inhibition) (MCF (arbitrary fluorescence units)) in experiment [5] was determined as 183.

Consider `Cc1ccc(Nc2cc(C(=O)O)c3ccccc3n2)c(C)c1`, for which the call in experiment [1], in experiment [4] and in experiment [6] was inactive. Further, in experiment [2], the fluorescence, percent of control (lower = inhibition) amounted to 60.5%. For the same molecule, the GTP binding, percent of control in experiment [3] came to 83.7%. For the same molecule, the GTP binding signal, raw median fluorescence (lower = inhibition) (MCF (arbitrary fluorescence units)) in experiment [5] was found to be 33.1.

In the case of `Oc1c(CN2CCOCC2)ccc2ccccc12`, the result in experiment [1], in experiment [4] and in experiment [6] was inactive. Also, the fluorescence, percent of control (lower = inhibition) in experiment [2] turned out to be 36.2%. Besides, in experiment [3], the GTP binding, percent of control stood at 84.5%. The GTP binding signal, raw median fluorescence (lower = inhibition) (MCF (arbitrary fluorescence units)) in experiment [5] was 250.

Regarding `Cc1cc2nc(/C(C#N)=C/c3ccncc3)[nH]c2cc1C`, the call in experiment [1], in experiment [4] and in experiment [6] was inactive. Besides, the fluorescence, percent of control (lower = inhibition) in experiment [2] is 30.6%. This molecule had a GTP binding, percent of control in experiment [3] of 76.7%. In experiment [5], this molecule displayed a GTP binding signal, raw median fluorescence (lower = inhibition) (MCF (arbitrary fluorescence units)) of 245.

As to `Nc1ccc2c(c1)C(=O)C(=O)c1ccccc1-2`, the call in experiment [1], in experiment [4] and in experiment [6] was inactive. In addition, the fluorescence, percent of control (lower = inhibition) in experiment [2] was found to be 22.1%. The molecule further gave a GTP binding, percent of control in experiment [3] of 57.5%. The molecule also yielded a GTP binding signal, raw median fluorescence (lower = inhibition) (MCF (arbitrary fluorescence units)) in experiment [5] of 73.8.

Turning to `CC(C)(C)C(=O)C#Cc1ccccc1`, the molecule was classed as inactive in experiment [1], in experiment [4] and in experiment [6]. In addition, the fluorescence, percent of control (lower = inhibition) in experiment [2] came out at 53.5%. This molecule returned a GTP binding, percent of control in experiment [3] of 203%. In experiment [5], this molecule registered a GTP binding signal, raw median fluorescence (lower = inhibition) (MCF (arbitrary fluorescence units)) of 55.8.

For `O=C(Cc1csc(Nc2nc(=S)[nH]c3ccccc23)n1)NCCCN1CCN(c2cccc(Cl)c2)CC1`, the outcome in experiment [1], in experiment [4] and in experiment [6] was inactive. For the same molecule, the fluorescence, percent of control (lower = inhibition) in experiment [2] is 34.3%. The GTP binding, percent of control in experiment [3] was 75.8%. Further, the GTP binding signal, raw median fluorescence (lower = inhibition) (MCF (arbitrary fluorescence units)) in experiment [5] came out at 192.

As to `C/C(=N\NC(=O)CC1N=C(Cc2ccccc2)NNC1=O)c1ccc(Cl)cc1Cl` (stereo not given), the molecule was classed as inactive in experiment [1], in experiment [4] and in experiment [6]. The fluorescence, percent of control (lower = inhibition) in experiment [2] was determined as 90.1%. This molecule showed a GTP binding, percent of control in experiment [3] of 160%. Also, the GTP binding signal, raw median fluorescence (lower = inhibition) (MCF (arbitrary fluorescence units)) in experiment [5] turned out to be 175.

Take `O=C(Nn1cc(C(=O)N2CCN(c3ccccc3F)CC2)c2ccccc2c1=O)c1cnccn1`: the molecule was called inactive in experiment [1], in experiment [4] and in experiment [6]. Besides, the fluorescence, percent of control (lower = inhibition) in experiment [2] is 98.6%. In experiment [3], the GTP binding, percent of control was 156%. The GTP binding signal, raw median fluorescence (lower = inhibition) (MCF (arbitrary fluorescence units)) in experiment [5] was determined as 197.

For the origin of these results see PubChem BioAssay.
